# ChEMBL document CHEMBL5606460, “ASAP - DENV-2 NS2B-NS3 protease fluorescence single point” (2024)
# Among all 2,000 compounds or so, about 110 (5.5%) showed an effect of 50% or more. For the sample, strong results were picked, then their nearest neighbours and some compounds at random.
# Target: Genome polyprotein (dengue virus type 2) (UniProt P29990)
# [1] = Thailand/16681/1984, Concentration 25.0 uM, Number of replicates 1.0
structure (smiles),measurement,setting,value
Cc1cc(CO)c2cccc(C[C@H](NC(=O)[C@@H](N)c3ccsc3)C(=O)O)c2n1,inhibition,"Thailand/16681/1984, Concentration 49.95 uM, Number of replicates 2.0, Standard deviation 1.7977802295531586 %",8.31%
same,inhibition,"Thailand/16681/1984, Concentration 99.9 uM, Number of replicates 2.0, Standard deviation 1.1856845832025373 %",20.1%
Cc1cc(CO)c2cccc(Cc3ccccc3NC(=O)c3ccno3)c2n1,inhibition,"Thailand/16681/1984, Concentration 49.95 uM, Number of replicates 2.0, Standard deviation 3.752588616330447 %",3.29%
same,inhibition,"Thailand/16681/1984, Concentration 99.9 uM, Number of replicates 2.0, Standard deviation 1.45880155634974 %",6.29%
Cc1cccc(C)c1OC[C@H](C)NC(=O)C1CCN(c2ccc(C=O)cc2)CC1,inhibition,[1],6.86%
CCCN(C)C(=O)c1cc(Cl)ccc1NS(=O)(=O)c1ccc(Oc2ccccc2Cl)cc1,inhibition,"Thailand/16681/1984, Concentration 49.5 uM, Number of replicates 2.0, Standard deviation 0.9470295707961462 %",75.9%
same,inhibition,"Thailand/16681/1984, Concentration 99.01 uM, Number of replicates 2.0, Standard deviation 0.4835625940830703 %",88.8%
same,inhibition,"Thailand/16681/1984, Concentration 198.0 uM, Number of replicates 2.0, Standard deviation 0.2692812727579233 %",93.4%
CNC(=O)c1cc(Cl)ccc1N(C)S(=O)(=O)c1ccc(Oc2ccccc2Cl)cc1,inhibition,"Thailand/16681/1984, Concentration 49.5 uM, Number of replicates 2.0, Standard deviation 1.1912141654334696 %",-2.39%
same,inhibition,"Thailand/16681/1984, Concentration 99.01 uM, Number of replicates 2.0, Standard deviation 1.3706697565683075 %",-0.121%
same,inhibition,"Thailand/16681/1984, Concentration 198.0 uM, Number of replicates 2.0, Standard deviation 0.031456216092408736 %",3.32%
CN(c1ccc(Cl)cc1C(N)=O)S(=O)(=O)c1ccc(Oc2ccccc2Cl)cc1,inhibition,"Thailand/16681/1984, Concentration 49.5 uM, Number of replicates 2.0, Standard deviation 0.11551161483271621 %",1.15%
same,inhibition,"Thailand/16681/1984, Concentration 99.01 uM, Number of replicates 2.0, Standard deviation 0.4161514072882 %",3.78%
same,inhibition,"Thailand/16681/1984, Concentration 198.0 uM, Number of replicates 2.0, Standard deviation 1.5666270190069185 %",5.59%
CN(CCS(N)(=O)=O)C(=O)c1cc(Cl)ccc1NS(=O)(=O)c1ccc(Oc2ccccc2Cl)cc1,inhibition,"Thailand/16681/1984, Concentration 49.5 uM, Number of replicates 2.0, Standard deviation 3.051075775612508 %",8.12%
same,inhibition,"Thailand/16681/1984, Concentration 99.01 uM, Number of replicates 2.0, Standard deviation 2.2523140974306535 %",55.8%
same,inhibition,"Thailand/16681/1984, Concentration 198.0 uM, Number of replicates 2.0, Standard deviation 0.05978513602530914 %",97.7%
COCCCN(Cc1ccccc1)C(=O)C1CCN(c2ccc(C=O)cc2)CC1,inhibition,[1],16.7%
O=Cc1ccc(N2CCC(C(=O)Nc3cccc(OC(F)(F)F)c3)CC2)cc1,inhibition,[1],12.8%
O=Cc1ccc(N2CCC(C(=O)N3CCN(c4ncc(C(F)(F)F)cc4Cl)CC3)CC2)cc1,inhibition,[1],-1.15%
CSCC(=O)Nc1ccc(Cl)c2cccnc12,inhibition,"Thailand/16681/1984, Concentration 49.95 uM, Number of replicates 2.0, Standard deviation 4.284996583998793 %",-8.76%
same,inhibition,"Thailand/16681/1984, Concentration 99.9 uM, Number of replicates 2.0, Standard deviation 5.022059659232943 %",-8.17%
Cc1c(C(=O)NCc2ccc(Cl)cc2OCCO)ccc(O)c1NC(=O)c1ccncc1F,inhibition,"Thailand/16681/1984, Concentration 49.5 uM, Number of replicates 2.0, Standard deviation 1.9465984757153059 %",-3.14%
same,inhibition,"Thailand/16681/1984, Concentration 99.01 uM, Number of replicates 2.0, Standard deviation 1.7394020396248402 %",-2.65%
same,inhibition,"Thailand/16681/1984, Concentration 198.0 uM, Number of replicates 2.0, Standard deviation 1.2400320592735166 %",0.351%
Cc1ccc2cccc(NC(=O)C3CCN(c4ccc(C=O)cc4)CC3)c2n1,inhibition,[1],50.9%
O=Cc1ccc(N2CCC(C(=O)Nc3cccc4ccc(O)cc34)CC2)cc1,inhibition,[1],35.2%
O=Cc1ccc(N2CCC(C(=O)Nc3cccc(C(F)(F)F)n3)CC2)cc1,inhibition,[1],13.5%
O=Cc1ccc(N2CCC(C(=O)Nc3cccc(Br)n3)CC2)cc1,inhibition,[1],92.6%
O=Cc1ccc(N2CCC(C(=O)Nc3ncc(F)cc3Br)CC2)cc1,inhibition,[1],10.9%
O=Cc1ccc(N2CCC(C(=O)Nc3ncc(Br)cc3O)CC2)cc1,inhibition,[1],52.8%
Cc1nc(NC(=O)C2CCN(c3ccc(C=O)cc3)CC2)ccc1Br,inhibition,[1],12.1%
O=Cc1ccc(N2CCC(C(=O)Nc3ccc(Br)cc3O)CC2)cc1,inhibition,[1],31.4%
Cc1c(Br)cccc1NC(=O)C1CCN(c2ccc(C=O)cc2)CC1,inhibition,[1],13%
COC(=O)c1cccc(C(=O)Nc2ccncc2C)c1,inhibition,"Thailand/16681/1984, Concentration 49.5 uM, Number of replicates 2.0, Standard deviation 0.22567664905073445 %",-4.08%
same,inhibition,"Thailand/16681/1984, Concentration 99.01 uM, Number of replicates 2.0, Standard deviation 0.2045809712592737 %",-3.74%
same,inhibition,"Thailand/16681/1984, Concentration 198.0 uM, Number of replicates 2.0, Standard deviation 1.3054913833669988 %",-2.98%
C[C@@H](c1ccccc1)N(CC1CC1)C(=O)C1CCN(c2ccc(C=O)cc2)CC1,inhibition,[1],13.8%
O=C(c1csc([C@H]2CCCNC2)n1)N1CC[C@H](c2cccnc2)C1,inhibition,"Thailand/16681/1984, Concentration 49.5 uM, Number of replicates 2.0, Standard deviation 1.7251582592894925 %",-0.499%
same,inhibition,"Thailand/16681/1984, Concentration 99.01 uM, Number of replicates 2.0, Standard deviation 2.248532513594862 %",1.01%
same,inhibition,"Thailand/16681/1984, Concentration 198.0 uM, Number of replicates 2.0, Standard deviation 1.6393165928155962 %",2.41%
NS(=O)(=O)c1cccc(CN2CC[C@H](c3c[nH]c4ccccc34)C2)c1,inhibition,"Thailand/16681/1984, Concentration 49.5 uM, Number of replicates 2.0, Standard deviation 1.1633260593891446 %",-1.78%
same,inhibition,"Thailand/16681/1984, Concentration 99.01 uM, Number of replicates 2.0, Standard deviation 1.588607527736017 %",0.04%
same,inhibition,"Thailand/16681/1984, Concentration 198.0 uM, Number of replicates 2.0, Standard deviation 1.7864683947344713 %",2.15%
